High-throughput results as filed in PubChem BioAssay.
Mm-Cpn inhibitor = M. maripaludis TRiC chaperonin inhibition. Potency, µM (highest dose often 76.9 µM), inactives show at the highest dose activity, negative = inhibition, actives largely listed as inhibitors. 330,000 compounds, 0.031% hits. AID 504842. purified Mm-Cpn ATPase, ADP Transcreener TR-FRET; further: potency means the concentration at half of the fitted maximal effect; on the % scale 0 is the no-effect control and ±100 the full control effect; nearly all actives have a fitted effect of over 80% in size
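25 nM Mm-CPN + cpd, 10 min 37°C; + 10 uM ATP, 30 min 37°C; buffer 30 mM Tris pH 7.4, 100 mM KCl, 5 mM MgCl2, 1 mM DTT; Transcreener ADP HTRF detection 30 min RT.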
ERG-DNA inh = blocks human ERG Ets domain binding to DNA; P11308; fluorescence polarization, His-ERG Ets domain / labelled DNA; Potency, µM (top dose mostly 76.9 µM), for the others: at the top dose FP activity, negative = inhibition, most hits filed as inhibitors; 370,000 compounds, 0.028% hits; AID 624246; active means well fitted inhibition curve with a large enough effect in the polarisation, with a control signal flat; inconclusive means small, poorly fitted or top-dose-only effect, or effect the other way, or a change in a side signal; inactive means no such curve, though single readings can be large or run the other way; the % refers to the polarisation;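 further: polarization taken with two DNA probes labelled with fluorescein and Texas red; potency means the concentration at half of the fitted maximal effect; % of control where 0% means no effect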
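His-tagged ERG Ets domain (1 uM in the protein solution; 300mM KCl, 50mM Tris-HCl, 1mM EDTA, 1mM DTT, pH 7.5) received compound, then a probe mix of 5 nM fluorescein-DNA and 100nM Texas-615-DNA. Fluorescence polarization was read for both dyes.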
Menin MLL FP TR = menin-MLL binding inhibition, Texas Red mutant peptide. Menin + Texas Red MLL mutant peptide, fluorescence polarization. Potency, µM (top dose mostly 61.6 µM), without a hit: at the top dose FP activity change, negative = inhibition, hits mostly inhibitors. 270,000 compounds, 0.23% hits; active means well fitted inhibition curve with a large enough effect in the polarisation, with a control signal flat, not every such curve was filed as active; inconclusive means small, poorly fitted or top-dose-only effect, or effect the other way, or a change in a side signal; inactive means no such curve, though single readings can be large or run the other way; the % refers to the polarisation; further: potency means the concentration at half of the fitted maximal effect; % of control where 0% means no effect
Target sequence (O00255 whole entry, looked up): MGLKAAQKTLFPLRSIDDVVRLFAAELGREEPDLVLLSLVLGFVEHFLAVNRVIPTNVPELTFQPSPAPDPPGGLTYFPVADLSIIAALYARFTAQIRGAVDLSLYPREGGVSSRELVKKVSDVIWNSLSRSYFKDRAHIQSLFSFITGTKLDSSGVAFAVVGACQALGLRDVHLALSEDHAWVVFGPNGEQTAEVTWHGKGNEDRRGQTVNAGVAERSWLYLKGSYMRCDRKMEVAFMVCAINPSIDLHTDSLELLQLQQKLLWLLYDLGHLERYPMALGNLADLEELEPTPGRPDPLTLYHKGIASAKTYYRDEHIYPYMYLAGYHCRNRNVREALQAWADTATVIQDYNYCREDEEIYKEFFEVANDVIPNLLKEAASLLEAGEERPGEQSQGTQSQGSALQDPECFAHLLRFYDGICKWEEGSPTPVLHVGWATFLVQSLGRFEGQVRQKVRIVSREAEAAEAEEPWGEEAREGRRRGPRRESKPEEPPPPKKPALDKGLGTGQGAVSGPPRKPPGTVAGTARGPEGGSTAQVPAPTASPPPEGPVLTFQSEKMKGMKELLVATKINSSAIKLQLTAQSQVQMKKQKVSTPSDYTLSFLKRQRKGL
Menin-MLL FL inh = inhibitors of human menin-MLL interaction, wild-type MLL peptide. Fluorescence polarization, fluorescein-MLL peptide displacement from menin. FP activity change, % at 61.4 µM. 290,000 tested, under 10 active. AID 1766; active means well fitted curve in the direction sought with a large enough effect in the polarisation, not every such curve was filed as active; inconclusive means small, poorly fitted or top-dose-only effect, or effect the other way, or a change in a side signal; inactive means no such curve, though single readings can be large or run the other way; the % refers to the polarisation; further: % of control where 0% means no effect
MLL CXXC-DNA inh = inhibitors of human MLL CXXC domain-DNA interaction; Q03164; MLL-CXXC / FITC-HOXA9 DNA fluorescence polarization; Potency, µM (doses to about 115 µM), for inactives: top-dose activity change, negative = inhibition, hits mostly inhibitors; 290,000 compounds, 0.037% hits; AID 2662; active means well fitted inhibition curve with a large enough effect in the polarisation, with a control signal flat, not every such curve was filed as active; inconclusive means small, poorly fitted or top-dose-only effect, or effect the other way, or a change in a side signal; inactive means no such curve, though single readings can be large or run the other way; the % refers to the polarisation; further: potency means the concentration at half of the fitted maximal effect
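Fluorescence polarization: 7 uM MLL-CXXC (stock) preincubated 5 min with compounds, then 50 nM fluorescein-HOX-A9 DNA (stock) added; 30 min ambient. Buffer 50 mM Tris-HCl pH 7.5, 50 mM NaCl, 1 mM DTT, 0.05% BSA.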
MLL CXXC FP-Fl = MLL CXXC-DNA interaction inhibition, fluorescein FP. shares compounds with MLL CXXC-DNA inh. MLL CXXC-DNA binding, fluorescein FP. Potency, µM (doses to about 345 µM), without a hit: top-dose activity change, negative = inhibition, most hits filed as inhibitors. 200 compounds, 70% hits. AID 624160; further: potency means the concentration at half of the fitted maximal effect; nearly all actives have a fitted effect of over 80% in size
MLL CXXC TxRed = disrupts human MLL CXXC domain binding to DNA, Texas Red | shares compounds with MLL CXXC-DNA inh | MLL CXXC-DNA binding, Texas Red fluorescence polarization | Potency, µM (highest dose often 345 µM), for inactives: top-dose activity change, negative = inhibition, hits mostly inhibitors | 200 compounds, 40% hits | AID 624161; further: potency means the concentration at half of the fitted maximal effect; on the % scale 0 is the no-effect control and ±100 the full control effect; nearly all actives have a fitted effect of over 75% in size
MLL CXXC HTRF = MLL CXXC-DNA interaction inhibition, HTRF readout | shares compounds with MLL CXXC-DNA inh | MLL CXXC-DNA binding, HTRF, biochemical | Potency, µM (titrated, usually from 172 µM), inactives show at the top dose activity change, negative = inhibition, hits mostly inhibitors | 210 compounds, 30% hits | AID 624162; further: on the % scale 0 is the no-effect control and ±100 the full control effect; nearly all actives have a fitted effect of over 80% in size
An asterisk follows results filed as active; ? = inconclusive; nt = not tested or not shown. This is one part of a sample in which hits are shown more often than they occur. Unless noted, the call rests on the fitted dose curve; in most records, active means well fitted curve in the direction sought with a large enough effect; inconclusive means small, poorly fitted or top-dose-only effect, or another doubt; inactive means no such curve, though single readings can be large; an effect the other way counts as inactive or inconclusive.

SMILES	Mm-Cpn inhibitor	ERG-DNA inh	Menin MLL FP TR	Menin-MLL FL inh	MLL CXXC-DNA inh	MLL CXXC FP-Fl	MLL CXXC TxRed	MLL CXXC HTRF
CCCCCCCCCCCCCCOS(=O)(=O)O	nt	nt	-9%	1	nt	nt	nt	nt
Cc1[nH]n(-c2ccc([N+](=O)[O-])cc2)c(=O)c1/C=N/N1CCOCC1	-2%	9%	0%	0	2%	nt	nt	nt
Fc1ccc(-[n+]2nc(Nc3ccccc3)sc2-c2c3ccccc3cc3ccccc23)cc1	-1%	-25%	?	-5	?	nt	nt	nt
CC1=NN(c2ccccc2)C(=O)/C1=C/c1cccc(C)c1	-7%	-1%	?	?	?	45µM*	?	-27%
Nc1cccc2nc3ccccc3cc12	0%	?	-8%	6	?	nt	nt	nt
C#CCOCCOCCOCCNc1nc(N2CCN(C(=O)[C@H](CCCCN)n3cc([C@@H](N)C(C)CC)nn3)CC2)nc(N2CCN(C(=O)[C@H](CCCCN)n3cc([C@@H](N)CO)nn3)CC2)n1 (stereo partly drawn)	nt	nt	-4%	-6	79µM*	5.6µM*	4%	-1%
CC(=O)Nc1ccc2cc3ccc(NC(C)=O)cc3nc2c1	-14%	-2%	nt	?	40µM*	113µM*	?	-12%
O=C(CSc1nc2ccccc2c(=O)n1Cc1ccc(F)cc1)NCc1cccs1	-23%	2%	10%	3	7.9µM*	2%	48%	1%
Cc1[nH][nH]c(=O)c1C(c1ccc(-c2ccc(C(=O)O)cc2)o1)c1c(C)[nH][nH]c1=O	-5%	-3%	-24%	2	?	-6%	9%	?
N#C/C(=C\c1cccs1)C(=O)c1ccccc1Cl	0%	87%	nt	6	22µM*	18µM*	71µM*	?
CC(C)[C@H](N)C(=O)N[C@@H](CCC(N)=O)C(=O)NCC(=O)N[C@@H](CCC(=O)O)C(=O)N[C@@H](CCC(=O)O)C(=O)N[C@@H](CO)C(=O)N[C@@H](CC(N)=O)C(=O)N[C@@H](CC(=O)O)C(=O)N[C@@H](CCCCN)C(=O)O	nt	nt	8%	-2	nt	nt	nt	nt
CC(=O)Nc1ccc(-c2csc(N3CCC(C(N)=O)CC3)n2)cc1	-3%	nt	nt	nt	nt	nt	nt	nt
Cc1ccc(S(=O)(=O)NC2CCCCCCC2)cc1	-2%	-4%	-10%	-2	-6%	nt	nt	nt
Cc1ccsc1C=C1C(=O)c2ccccc2C1=O	1%	-10%	?	0	?	10µM*	-4%	14%
CC(/C=C1\NC(=S)NC1=O)=C\c1ccccc1	-1%	12%	-29%	4	45µM*	0.13µM*	?	53%
O=C(/C=C/c1ccc(/C=C/C(=O)Nc2ccc(C3=NCCN3)cc2)cc1)Nc1ccc(C2=NCCN2)cc1	nt	nt	5%	-2	nt	nt	nt	nt
CCCOC(=O)NCCCN(C)C	nt	nt	7%	0	nt	nt	nt	nt
CC(=O)N/N=C/c1cc(C(C)(C)C)cc(/C=N/NC(C)=O)c1O	0%	-3%	0%	?	?	52%	-10%	45%
O=C1C2C(c3ccccc3)CC=CC2[C@H](c2ccc(C(F)(F)F)cc2)N1Cc1ccccc1 (stereo partly drawn)	2%	12%	nt	-1	?	22µM*	36%	195%
O=C(Nc1cccc(C(=O)Nc2ccc(S(=O)(=O)O)c3cc(S(=O)(=O)O)cc(S(=O)(=O)O)c23)c1)Nc1cccc(C(=O)Nc2ccc(S(=O)(=O)O)c3cc(S(=O)(=O)O)cc(S(=O)(=O)O)c23)c1	nt	nt	21%	?	16µM*	28µM*	100µM*	39µM*
COc1cc(/C=N/NS(=O)(=O)c2ccc(C)c([N+](=O)[O-])c2)ccc1O	3%	0%	15%	0	1%	nt	nt	nt
CCSc1nnc(NC(=O)c2nc(S(=O)(=O)Cc3ccc(F)cc3)ncc2Cl)s1	0%	3%	nt	nt	?	22µM*	100µM*	9.7µM*
CCn1c(CSc2ncn[nH]2)nc2cc(C(=O)O)ccc21	5%	35µM*	nt	5	?	62%	126µM*	3%
Cc1cc(C)c2c3c(c(-c4ccccc4)n2n1)c(=O)n(C)c(=O)n3C	nt	2%	nt	nt	nt	nt	nt	nt
COCC(=O)Nc1nc(-c2ccc([N+](=O)[O-])cc2)cs1	-3%	3%	23%	1	1%	nt	nt	nt
CN1CCCc2cc3c(C(F)(F)F)cc(=O)oc3nc21	0%	8%	-2%	?	28µM*	45µM*	-16%	22%
Cc1ccc(/C=C2/CNC/C(=C\c3ccc(C)cc3)C2=O)cc1	nt	nt	?	-2	nt	nt	nt	nt
COc1ccc(CN(Cc2cccn2C)C(=O)c2cc3cc(OC)ccc3[nH]2)cc1	45µM*	0%	nt	2	14%	nt	nt	nt
C[C@H]1COC(=O)O1	nt	nt	2%	-3	nt	nt	nt	nt
Cc1ccc2nc(NC(=O)c3cccc(-c4cc5ccccc5oc4=O)c3)sc2c1	-20%	nt	22µM*	0	13%	nt	nt	nt
